Compounds with a hit are over-represented: about 8.1% of the library has one in this group of screens.
NOMO-1 viab: NOMO-1 AML cell viability reduction, primary screen, STK33 inhibitor project, CellTiter-Glo luminescence; NOMO-1 AML viability, 72 h; inhibition, % (test concentration not listed); actives 7.5% (n = 37,000); AID 2330, 2010; in the data active = inhibition above about 80%
Shh pathway inh: Hedgehog pathway signaling inhibitors, primary screen, luminescence, Shh-LIGHT2 cells, Gli-luciferase; actives 2.1% (n = 22,000); inhibition, % (no concentration beside the values); Shh-LIGHT2 Gli-luciferase reporter, 30 h;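 active = mean inhibition across valid replicates above about 65%, limit read from the data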;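 note: pathway switched on by Shh-conditioned medium diluted 1 in 25 in low serum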
MITF inhib: inhibitors of MITF, primary screen, MITF inhibitor project, cell-based, luminescence. TRPM1 promoter luciferase, 24 h. inhibition, % (no concentration beside the values). actives 0.28% (n = 37,000). AID 2240, 2010; in the data active = inhibition above about 85%;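 note: human melanocyte line stably carrying TRPM1 promoter luciferase reporter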
Of the large screens only hits and unclear results are named; the others gave an inactive call; ! = not confirmed by another sample.

C[C@H]1CN([C@@H](C)CO)C(=O)c2cccc(NC(=O)Nc3ccc4c(c3)OCO4)c2O[C@@H]1CN(C)Cc1ccc(C(F)(F)F)cc1	NOMO-1 viab 109.9
Cn1c(=O)c(Nc2ccccc2)c2c3c(cccc31)C(=O)c1ccccc1-2	none
O=c1c2ccccc2nc(/C=C/c2cc(Br)ccc2O)n1CCCO	NOMO-1 viab 108, MITF inhib 102 (no result: Shh pathway inh)
Cc1ccc(S(=O)(=O)Nc2cccc3c2O[C@@H](CN(C)S(=O)(=O)c2ccc(F)cc2)[C@H](C)CN([C@@H](C)CO)C3=O)cc1	none
C[C@H]1CN([C@@H](C)CO)C(=O)c2cccc(NC(=O)c3ccncc3)c2O[C@H]1CN(C)Cc1ccc(C(=O)Nc2ccccc2N)cc1	none (no result: Shh pathway inh)
C[C@H](CO)N1C[C@H](C)[C@@H](CN(C)C(=O)Nc2ccc(C(F)(F)F)cc2)Oc2c(NC(=O)Nc3cccc4ccccc34)cccc2C1=O	NOMO-1 viab 99.9
CCCc1nc2c([nH]1)C(c1cccc(O)c1)C(C#N)=C(N)O2 (centres undefined)	none
O=S(=O)(CCSc1ccccn1)c1nc2ccccc2s1	NOMO-1 viab 108 (no result: Shh pathway inh)
COc1ccc2nc(NCc3ccc(OC)c(OC)c3OC)sc2c1	none (no result: Shh pathway inh)
C[C@@H]1CN([C@@H](C)CO)C(=O)c2cccc(NC(=O)c3ccncc3)c2O[C@@H]1CN(C)Cc1ccc(C(=O)Nc2ccccc2N)cc1	NOMO-1 viab 127.7 (no result: Shh pathway inh)
C[C@@H]1CN([C@H](C)CO)C(=O)c2cccc(NS(=O)(=O)c3cccs3)c2O[C@H]1CN(C)C(=O)NC1CCCCC1	none
C[C@H](CO)N1C[C@H](C)[C@H](CN(C)Cc2ccc(C(=O)O)cc2)Oc2c(NS(=O)(=O)c3cn(C)cn3)cccc2C1=O	none
C[C@@H]1CN([C@H](C)CO)C(=O)Cc2cc(NS(=O)(=O)c3ccccc3)ccc2O[C@H]1CN(C)C(=O)NC1CCCCC1	none
C[C@H]1CC(O)C23COC(=O)[C@@H]2CCC[C@@H]3[C@@]12C[C@@H](c1ccoc1)OC2=O (some centres undefined)	none (no result: NOMO-1 viab, MITF inhib)
CCCC(O)c1c(O)cccc1C1(O)CC(=O)C/C1=C\C(O)CC(=O)O (centres undefined)	NOMO-1 viab 121
Cc1ccc(C(C)C)c(OCC(=O)Nc2ncc(I)cc2C)c1	none (no result: Shh pathway inh)
CC(C)(C)SC(=O)c1cccnc1SCCS(=O)(=O)c1cccc(C(F)(F)F)c1	none
Cc1ccc(C(=O)COc2cccc(NC(=O)c3ccc(Br)cc3)c2)cc1C	none (no result: Shh pathway inh)
C[C@@H]1CN([C@H](C)CO)C(=O)c2cc(NS(=O)(=O)c3ccccc3)ccc2O[C@@H]1CN(C)Cc1ccc(-c2ccccc2)cc1	NOMO-1 viab 121.3
COc1cc(CO)cc(Cl)c1OCc1cccc(C(=O)O)c1	none (no result: Shh pathway inh)
C[C@@H]1CN([C@H](C)CO)C(=O)Cc2cc(NC(=O)Nc3ccc(C(F)(F)F)cc3)ccc2O[C@H]1CN(C)S(=O)(=O)c1ccc(Cl)cc1	NOMO-1 viab 117
CN(CC(=O)Nc1ccc(Oc2ccccc2)cc1)S(=O)(=O)c1ccccc1	none (no result: Shh pathway inh)
COC(=O)COc1cccc(NC(=O)c2ccccc2Cl)c1	NOMO-1 viab 119 (no result: Shh pathway inh)
C[C@@H]1CN([C@@H](C)CO)C(=O)Cc2cc(NC(=O)Nc3ccc(C(F)(F)F)cc3)ccc2O[C@@H]1CN(C)Cc1ccc(C(=O)Nc2ccccc2N)cc1	NOMO-1 viab 127 (no result: Shh pathway inh)
Cc1[nH]c2ccccc2c1C(c1ccccc1)N1CCN(C)CC1 (centres undefined)	NOMO-1 viab 117, Shh pathway inh inconclusive
COc1cc2c(c3c1C(=O)C[C@H](c1ccccc1)O3)C=CC(C)(C)O2	none (no result: NOMO-1 viab, MITF inhib)
COc1ccc(NC(=O)N(C)C[C@H]2Oc3ccc(NS(C)(=O)=O)cc3CC(=O)N([C@H](C)CO)C[C@H]2C)cc1	none
O=C(CSc1nc(N2CCCCC2)nc(N2CCCCC2)n1)Nc1ccc(F)cc1	none (no result: Shh pathway inh)
C[C@H]1CN([C@@H](C)CO)C(=O)c2cccc(NC(=O)C3CC3)c2O[C@@H]1CN(C)CC1CC1	none
CC(C)(C)c1ccc(OCC(O)Cn2cnc3ccccc32)cc1 (centres undefined)	NOMO-1 viab 93.1 (no result: Shh pathway inh)
C[C@H]1CN([C@@H](C)CO)C(=O)Cc2cc(NC(=O)Nc3cccc4ccccc34)ccc2O[C@@H]1CN(C)Cc1ccc(C(F)(F)F)cc1	NOMO-1 viab 124.9
O=C(Nc1ccccc1C(=O)O)OCC1c2ccccc2-c2ccccc21	none
Cn1c(SCC(=O)Nc2ccc(Br)cc2)nnc1-c1cccnc1	none (no result: Shh pathway inh)
COC(=O)C1=CO[C@@H](O[C@@H]2O[C@H](CO)[C@@H](O)[C@H](O)[C@H]2O)[C@@H]2[C@@H](CO)C=C[C@H]12	none

Source: PubChem
